# Laboratory results as given in article PMC7862700, “An all-to-all approach to the identification of sequence-specific readers for epigenetic DNA modifications on cytosine”.
# Key:
# Assay in all cases: DAPPL (digital affinity profiling via proximity ligation, sequencing); 10 mM Tris-HCl pH 7.5, 50 mM NaCl, 1 mM DTT, 4% glycerol, room temperature, 30 min; GST-TFs on glutathione beads, 16-mer random dsDNA library, 0.1% formaldehyde crosslink after washing; high values mean tight binding
# FLI1 = target: T1, FLI1 (Homo sapiens, UniProt Q01543 1-452); conditions: protein: recombinant; tags: N-terminal GST; dsDNA, one strand shown
# T1 sequence: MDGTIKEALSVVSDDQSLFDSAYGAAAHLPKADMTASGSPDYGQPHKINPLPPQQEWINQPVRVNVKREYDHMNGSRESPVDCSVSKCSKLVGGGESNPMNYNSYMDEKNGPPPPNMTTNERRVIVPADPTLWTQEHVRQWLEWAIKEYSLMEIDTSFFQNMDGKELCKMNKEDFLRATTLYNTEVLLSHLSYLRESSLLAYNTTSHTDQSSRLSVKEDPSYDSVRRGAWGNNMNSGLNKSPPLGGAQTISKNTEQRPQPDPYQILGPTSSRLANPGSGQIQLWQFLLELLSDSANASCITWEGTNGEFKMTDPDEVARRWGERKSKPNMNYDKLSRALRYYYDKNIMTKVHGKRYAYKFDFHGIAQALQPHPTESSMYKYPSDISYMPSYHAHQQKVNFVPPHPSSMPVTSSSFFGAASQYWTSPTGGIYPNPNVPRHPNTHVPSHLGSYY
# Procedure, shortened: (§1)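 GST fusions of human transcription factors were expressed in yeast and captured with glutathione beads. Once given DNA barcodes and pooled alongside a tag-only sample, they were incubated for 30 min at room temperature with 200 nmole of a random double-stranded 16-mer DNA library in Tris/NaCl/DTT/glycerol buffer, then washed, crosslinked (0.1% formaldehyde), proximity-ligated, PCR-amplified and sequenced on an Illumina NextSeq500. The binding signal of each hexamer is its read frequency for a factor divided by its frequency for the tag-only sample.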
# ELK1 = target: T2, ELK1 (Homo sapiens, UniProt P19419 1-428); conditions: protein: recombinant; tags: N-terminal GST; dsDNA, one strand shown
# T2 sequence: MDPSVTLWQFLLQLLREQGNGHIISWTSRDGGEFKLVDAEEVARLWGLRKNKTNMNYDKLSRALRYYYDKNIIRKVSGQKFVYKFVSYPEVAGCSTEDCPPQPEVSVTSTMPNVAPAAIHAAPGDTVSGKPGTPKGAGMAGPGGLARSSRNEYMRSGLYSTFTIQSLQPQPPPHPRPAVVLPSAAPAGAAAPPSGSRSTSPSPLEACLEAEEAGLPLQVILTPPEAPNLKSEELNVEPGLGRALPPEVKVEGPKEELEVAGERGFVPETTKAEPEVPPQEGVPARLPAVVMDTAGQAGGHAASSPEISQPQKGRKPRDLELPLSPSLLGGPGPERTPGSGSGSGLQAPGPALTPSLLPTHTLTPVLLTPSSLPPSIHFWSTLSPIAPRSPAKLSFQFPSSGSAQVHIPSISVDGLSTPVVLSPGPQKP
# Procedure, shortened: as §1
# GABPA = target: T3, GABPA (Homo sapiens, UniProt Q06546 1-454); conditions: protein: recombinant; tags: N-terminal GST; dsDNA, one strand shown
# T3 sequence: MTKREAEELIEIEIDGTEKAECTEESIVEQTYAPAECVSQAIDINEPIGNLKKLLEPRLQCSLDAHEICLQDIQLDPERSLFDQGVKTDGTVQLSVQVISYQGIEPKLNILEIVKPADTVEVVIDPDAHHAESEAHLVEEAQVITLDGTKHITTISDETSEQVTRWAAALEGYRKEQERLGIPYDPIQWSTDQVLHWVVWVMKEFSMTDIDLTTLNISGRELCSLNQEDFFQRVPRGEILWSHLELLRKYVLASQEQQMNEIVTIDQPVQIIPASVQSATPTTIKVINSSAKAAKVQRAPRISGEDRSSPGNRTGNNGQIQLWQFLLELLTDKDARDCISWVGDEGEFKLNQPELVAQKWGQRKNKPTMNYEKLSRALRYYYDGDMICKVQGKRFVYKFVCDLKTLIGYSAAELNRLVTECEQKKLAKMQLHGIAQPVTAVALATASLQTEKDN
# Procedure, shortened: as §1
# ERG = target: T4, ERG (Homo sapiens, UniProt P11308 1-479); conditions: protein: recombinant; tags: N-terminal GST; dsDNA, one strand shown
# T4 sequence: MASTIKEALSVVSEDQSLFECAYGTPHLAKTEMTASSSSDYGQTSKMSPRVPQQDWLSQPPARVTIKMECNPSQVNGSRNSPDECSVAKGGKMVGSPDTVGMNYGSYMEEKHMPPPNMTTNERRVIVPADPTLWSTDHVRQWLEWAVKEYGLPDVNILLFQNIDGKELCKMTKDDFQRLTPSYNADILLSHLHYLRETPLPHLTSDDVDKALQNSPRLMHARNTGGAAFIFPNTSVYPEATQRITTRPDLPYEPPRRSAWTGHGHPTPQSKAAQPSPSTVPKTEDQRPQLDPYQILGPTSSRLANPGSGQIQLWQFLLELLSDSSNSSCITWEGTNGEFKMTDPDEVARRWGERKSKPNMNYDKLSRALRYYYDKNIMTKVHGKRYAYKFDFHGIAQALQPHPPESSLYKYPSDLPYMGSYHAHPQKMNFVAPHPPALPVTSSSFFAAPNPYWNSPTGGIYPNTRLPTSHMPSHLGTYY
# Procedure, shortened: as §1
# ELF1 = ELF1 (Homo sapiens, UniProt P32519 1-619); conditions: protein: recombinant; tags: N-terminal GST; dsDNA, one strand shown
# Procedure, shortened: as §1
# EHF = target: T5, EHF (Homo sapiens, UniProt Q9NZC4 1-300); conditions: protein: recombinant; tags: N-terminal GST; dsDNA, one strand shown
# T5 sequence: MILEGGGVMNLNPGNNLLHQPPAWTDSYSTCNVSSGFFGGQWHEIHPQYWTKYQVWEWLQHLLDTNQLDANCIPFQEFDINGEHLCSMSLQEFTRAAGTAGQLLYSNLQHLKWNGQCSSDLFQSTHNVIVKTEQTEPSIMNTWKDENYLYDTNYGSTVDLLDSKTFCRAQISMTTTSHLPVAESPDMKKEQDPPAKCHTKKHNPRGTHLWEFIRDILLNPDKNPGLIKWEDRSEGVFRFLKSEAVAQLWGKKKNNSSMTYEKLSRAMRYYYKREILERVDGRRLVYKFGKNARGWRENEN
# Procedure, shortened: as §1
# SPI1 = SPI1 (Homo sapiens, UniProt P17947 1-270); conditions: protein: recombinant; tags: N-terminal GST; dsDNA, one strand shown
# Procedure, shortened: as §1
# SPIB = SPIB (Homo sapiens, UniProt Q01892 1-262); conditions: protein: recombinant; tags: N-terminal GST; dsDNA, one strand shown
# Procedure, shortened: as §1
# ELK3 = target: T6, ELK3 (Homo sapiens, UniProt P41970 1-407); conditions: protein: recombinant; tags: N-terminal GST; dsDNA, one strand shown
# T6 sequence: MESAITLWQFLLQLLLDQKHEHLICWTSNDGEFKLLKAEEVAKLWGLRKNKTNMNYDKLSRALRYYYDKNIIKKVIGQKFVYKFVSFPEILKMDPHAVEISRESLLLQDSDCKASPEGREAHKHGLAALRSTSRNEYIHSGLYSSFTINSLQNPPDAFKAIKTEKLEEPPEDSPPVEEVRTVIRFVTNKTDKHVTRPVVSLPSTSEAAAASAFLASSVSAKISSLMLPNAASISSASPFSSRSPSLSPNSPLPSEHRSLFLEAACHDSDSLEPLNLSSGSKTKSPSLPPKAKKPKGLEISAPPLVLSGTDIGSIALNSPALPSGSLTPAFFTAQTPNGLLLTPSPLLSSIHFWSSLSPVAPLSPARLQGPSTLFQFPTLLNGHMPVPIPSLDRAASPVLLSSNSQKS
# Procedure, shortened: as §1
# FEV = target: T7, FEV (Homo sapiens, UniProt Q99581 1-238); conditions: protein: recombinant; tags: N-terminal GST; dsDNA, one strand shown
# T7 sequence: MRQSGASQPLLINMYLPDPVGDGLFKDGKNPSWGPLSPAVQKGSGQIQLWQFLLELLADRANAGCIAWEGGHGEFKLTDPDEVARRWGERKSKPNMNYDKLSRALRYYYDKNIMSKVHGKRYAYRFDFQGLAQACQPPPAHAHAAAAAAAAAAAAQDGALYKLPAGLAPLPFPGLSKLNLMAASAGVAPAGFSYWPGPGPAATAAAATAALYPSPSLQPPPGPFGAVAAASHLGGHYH
# Procedure, shortened: as §1
# ETV5 = ETV5 (Homo sapiens, UniProt P41161 1-510); conditions: protein: recombinant; tags: N-terminal GST; dsDNA, one strand shown
# Procedure, shortened: as §1
# HSF1 = HSF1 (Homo sapiens, UniProt Q00613 1-529); conditions: protein: recombinant; tags: N-terminal GST; chain copies: 3; dsDNA, one strand shown
# Procedure, shortened: as §1
# SPIC = target: T8, SPIC (Homo sapiens, UniProt Q8N5J4 1-248); conditions: protein: recombinant; tags: N-terminal GST; dsDNA, one strand shown
# T8 sequence: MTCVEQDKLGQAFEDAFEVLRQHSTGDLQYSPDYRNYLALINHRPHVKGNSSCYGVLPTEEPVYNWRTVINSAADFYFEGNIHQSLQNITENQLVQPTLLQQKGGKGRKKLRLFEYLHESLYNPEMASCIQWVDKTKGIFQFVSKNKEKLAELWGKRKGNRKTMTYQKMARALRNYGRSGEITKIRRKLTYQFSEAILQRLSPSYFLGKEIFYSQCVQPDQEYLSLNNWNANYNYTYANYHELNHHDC
# Procedure, shortened: as §1
# ELF4 = ELF4 (Homo sapiens, UniProt Q99607 1-663); conditions: protein: recombinant; tags: N-terminal GST; dsDNA, one strand shown
# Procedure, shortened: as §1
# ELK4 = target: T9, ELK4 (Homo sapiens, UniProt P28324-2 1-405); conditions: protein: recombinant; tags: N-terminal GST; dsDNA, one strand shown
# T9 sequence: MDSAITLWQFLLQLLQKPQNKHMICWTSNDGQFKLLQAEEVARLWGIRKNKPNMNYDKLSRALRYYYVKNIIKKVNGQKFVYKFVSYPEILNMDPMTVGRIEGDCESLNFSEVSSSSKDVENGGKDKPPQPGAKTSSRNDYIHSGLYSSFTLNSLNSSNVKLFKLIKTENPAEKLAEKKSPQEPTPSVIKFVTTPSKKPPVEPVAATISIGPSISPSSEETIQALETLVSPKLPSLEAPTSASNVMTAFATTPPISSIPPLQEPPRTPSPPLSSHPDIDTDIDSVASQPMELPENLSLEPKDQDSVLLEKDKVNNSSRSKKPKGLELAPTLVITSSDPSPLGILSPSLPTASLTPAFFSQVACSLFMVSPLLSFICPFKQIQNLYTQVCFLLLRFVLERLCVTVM
# Procedure, shortened: as §1
# ETV2 = target: T10, ETV2 (Homo sapiens, UniProt O00321 1-342); conditions: protein: recombinant; tags: N-terminal GST; dsDNA, one strand shown
# T10 sequence: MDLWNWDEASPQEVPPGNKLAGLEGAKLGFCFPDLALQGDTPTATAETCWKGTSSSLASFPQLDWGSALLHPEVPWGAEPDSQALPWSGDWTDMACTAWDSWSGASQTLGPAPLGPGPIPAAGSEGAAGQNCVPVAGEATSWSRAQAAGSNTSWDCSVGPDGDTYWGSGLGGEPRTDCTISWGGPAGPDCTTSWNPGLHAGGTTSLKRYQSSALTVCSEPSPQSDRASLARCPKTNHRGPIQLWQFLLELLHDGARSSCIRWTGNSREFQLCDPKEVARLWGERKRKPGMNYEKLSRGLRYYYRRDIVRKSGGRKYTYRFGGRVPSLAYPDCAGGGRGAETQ
# Procedure, shortened: as §1
# ELF3 = target: T11, ELF3 (Homo sapiens, UniProt P78545 1-371); conditions: protein: recombinant; tags: N-terminal GST; dsDNA, one strand shown
# T11 sequence: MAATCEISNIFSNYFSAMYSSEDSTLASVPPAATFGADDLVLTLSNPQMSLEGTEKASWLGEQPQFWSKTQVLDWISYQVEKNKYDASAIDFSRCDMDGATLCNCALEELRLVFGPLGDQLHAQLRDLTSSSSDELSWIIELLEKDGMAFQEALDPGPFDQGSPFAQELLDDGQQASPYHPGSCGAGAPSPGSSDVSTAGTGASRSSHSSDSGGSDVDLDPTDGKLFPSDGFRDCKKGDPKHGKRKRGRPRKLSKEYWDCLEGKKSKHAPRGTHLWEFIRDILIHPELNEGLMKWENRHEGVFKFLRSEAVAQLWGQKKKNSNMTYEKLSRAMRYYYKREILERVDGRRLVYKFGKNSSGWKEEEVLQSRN
# Procedure, shortened: as §1
# CRX = CRX (Homo sapiens, UniProt O43186 1-299); conditions: protein: recombinant; tags: N-terminal GST; dsDNA, one strand shown
# Procedure, shortened: as §1
# ETV1 = ETV1 (Homo sapiens, UniProt P50549 1-477); conditions: protein: recombinant; tags: N-terminal GST; dsDNA, one strand shown
# Procedure, shortened: as §1
# ELF4, sequence (Q99607 whole entry): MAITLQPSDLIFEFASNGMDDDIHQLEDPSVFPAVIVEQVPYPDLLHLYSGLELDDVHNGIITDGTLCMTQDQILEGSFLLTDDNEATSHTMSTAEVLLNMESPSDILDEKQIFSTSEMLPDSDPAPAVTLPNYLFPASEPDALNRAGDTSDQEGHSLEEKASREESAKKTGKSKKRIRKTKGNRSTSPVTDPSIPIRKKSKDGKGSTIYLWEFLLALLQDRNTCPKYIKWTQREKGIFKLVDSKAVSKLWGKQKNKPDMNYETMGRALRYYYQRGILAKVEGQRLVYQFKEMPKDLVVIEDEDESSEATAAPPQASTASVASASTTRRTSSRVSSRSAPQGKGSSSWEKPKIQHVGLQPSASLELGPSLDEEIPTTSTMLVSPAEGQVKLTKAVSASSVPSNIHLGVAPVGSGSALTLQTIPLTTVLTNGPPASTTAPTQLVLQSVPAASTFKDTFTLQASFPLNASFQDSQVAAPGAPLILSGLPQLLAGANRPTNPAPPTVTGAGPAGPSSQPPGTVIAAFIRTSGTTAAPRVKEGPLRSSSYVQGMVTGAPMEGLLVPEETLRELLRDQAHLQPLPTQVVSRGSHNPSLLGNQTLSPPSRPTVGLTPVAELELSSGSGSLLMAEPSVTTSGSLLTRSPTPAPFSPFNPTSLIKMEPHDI
# CRX, sequence (O43186 whole entry): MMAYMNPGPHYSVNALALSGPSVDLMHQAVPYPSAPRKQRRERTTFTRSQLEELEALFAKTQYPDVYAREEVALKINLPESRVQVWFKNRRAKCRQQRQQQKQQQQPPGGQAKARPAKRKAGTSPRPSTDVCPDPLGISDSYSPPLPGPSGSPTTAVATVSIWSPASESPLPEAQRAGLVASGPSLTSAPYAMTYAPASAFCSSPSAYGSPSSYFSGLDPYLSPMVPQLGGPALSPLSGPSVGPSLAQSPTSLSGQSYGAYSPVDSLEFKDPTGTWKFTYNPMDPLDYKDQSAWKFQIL
# ETV5, sequence (P41161 whole entry): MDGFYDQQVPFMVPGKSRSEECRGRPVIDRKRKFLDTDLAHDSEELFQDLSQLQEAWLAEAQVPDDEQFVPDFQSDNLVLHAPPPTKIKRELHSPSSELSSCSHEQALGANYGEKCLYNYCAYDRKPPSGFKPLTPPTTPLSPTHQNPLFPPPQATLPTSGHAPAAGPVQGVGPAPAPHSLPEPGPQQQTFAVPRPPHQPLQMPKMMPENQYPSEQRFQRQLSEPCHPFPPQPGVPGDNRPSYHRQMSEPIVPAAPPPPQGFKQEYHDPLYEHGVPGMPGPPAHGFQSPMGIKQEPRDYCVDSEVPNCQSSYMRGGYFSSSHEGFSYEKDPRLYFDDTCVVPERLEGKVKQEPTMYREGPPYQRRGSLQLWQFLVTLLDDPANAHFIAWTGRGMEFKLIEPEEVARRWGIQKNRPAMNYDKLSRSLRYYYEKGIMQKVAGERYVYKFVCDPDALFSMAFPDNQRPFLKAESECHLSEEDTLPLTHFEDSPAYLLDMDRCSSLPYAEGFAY
# HSF1, sequence (Q00613 whole entry): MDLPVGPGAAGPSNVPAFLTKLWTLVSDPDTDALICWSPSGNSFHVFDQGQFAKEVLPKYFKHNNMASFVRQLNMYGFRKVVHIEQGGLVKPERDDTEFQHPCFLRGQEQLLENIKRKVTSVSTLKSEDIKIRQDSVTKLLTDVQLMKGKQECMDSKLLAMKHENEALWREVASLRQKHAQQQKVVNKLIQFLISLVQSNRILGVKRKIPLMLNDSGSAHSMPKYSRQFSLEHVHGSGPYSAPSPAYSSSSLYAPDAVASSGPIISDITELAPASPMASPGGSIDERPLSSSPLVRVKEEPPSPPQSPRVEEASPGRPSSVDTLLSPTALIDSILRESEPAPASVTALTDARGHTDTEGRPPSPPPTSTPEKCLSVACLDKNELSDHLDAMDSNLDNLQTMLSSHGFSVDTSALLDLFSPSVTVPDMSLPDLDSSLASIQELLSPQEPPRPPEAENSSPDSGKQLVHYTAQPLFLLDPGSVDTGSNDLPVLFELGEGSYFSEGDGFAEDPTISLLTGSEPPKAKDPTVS
# ELF1, sequence (P32519 whole entry): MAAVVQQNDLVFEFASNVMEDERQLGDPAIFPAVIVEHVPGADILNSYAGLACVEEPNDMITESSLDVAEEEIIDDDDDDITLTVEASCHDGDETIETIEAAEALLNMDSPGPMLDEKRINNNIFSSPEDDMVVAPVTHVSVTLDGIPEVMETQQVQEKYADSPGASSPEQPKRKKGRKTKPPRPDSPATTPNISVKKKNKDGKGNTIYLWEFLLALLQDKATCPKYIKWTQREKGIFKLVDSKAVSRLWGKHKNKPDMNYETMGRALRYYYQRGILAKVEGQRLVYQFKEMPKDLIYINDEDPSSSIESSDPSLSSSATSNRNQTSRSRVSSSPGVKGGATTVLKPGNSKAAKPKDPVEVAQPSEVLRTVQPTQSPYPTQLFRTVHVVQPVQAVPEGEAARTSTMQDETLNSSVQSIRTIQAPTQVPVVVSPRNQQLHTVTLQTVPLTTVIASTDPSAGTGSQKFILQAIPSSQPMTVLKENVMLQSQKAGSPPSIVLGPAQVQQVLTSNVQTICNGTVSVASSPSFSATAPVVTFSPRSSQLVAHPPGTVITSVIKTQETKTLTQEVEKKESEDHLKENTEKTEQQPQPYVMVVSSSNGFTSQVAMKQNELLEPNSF
# SPIB, sequence (Q01892 whole entry): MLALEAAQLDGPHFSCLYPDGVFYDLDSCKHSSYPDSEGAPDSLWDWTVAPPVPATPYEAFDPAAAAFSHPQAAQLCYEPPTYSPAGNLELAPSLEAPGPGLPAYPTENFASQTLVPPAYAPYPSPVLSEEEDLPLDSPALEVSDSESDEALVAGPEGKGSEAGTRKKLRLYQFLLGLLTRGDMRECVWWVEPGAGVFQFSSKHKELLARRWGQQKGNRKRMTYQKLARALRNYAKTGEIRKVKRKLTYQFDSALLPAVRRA
# ETV1, sequence (P50549 whole entry): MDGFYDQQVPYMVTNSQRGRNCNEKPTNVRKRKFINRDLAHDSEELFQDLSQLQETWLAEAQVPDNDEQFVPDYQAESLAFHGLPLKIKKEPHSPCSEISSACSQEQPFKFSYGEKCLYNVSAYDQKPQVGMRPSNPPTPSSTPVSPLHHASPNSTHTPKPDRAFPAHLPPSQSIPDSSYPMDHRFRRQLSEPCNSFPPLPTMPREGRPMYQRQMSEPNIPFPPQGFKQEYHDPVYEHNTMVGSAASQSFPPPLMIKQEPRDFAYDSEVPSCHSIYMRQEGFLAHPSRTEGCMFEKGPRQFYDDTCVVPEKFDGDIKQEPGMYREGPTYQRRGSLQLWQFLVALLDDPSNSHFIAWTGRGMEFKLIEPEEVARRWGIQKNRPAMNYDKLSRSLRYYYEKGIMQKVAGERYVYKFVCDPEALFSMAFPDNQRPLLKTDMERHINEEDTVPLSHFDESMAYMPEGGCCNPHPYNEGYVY
sequence,measurement,setting,value
TCTCCC,binding signal,FLI1,"1.66 fold enrichment (6-mer frequency, TF over GST control)"
same,binding signal,ELK1,"1.68 fold enrichment (6-mer frequency, TF over GST control)"
same,binding signal,GABPA,"1.74 fold enrichment (6-mer frequency, TF over GST control)"
same,binding signal,ERG,"1.54 fold enrichment (6-mer frequency, TF over GST control)"
same,binding signal,ELF1,"1.63 fold enrichment (6-mer frequency, TF over GST control)"
same,binding signal,EHF,"1.73 fold enrichment (6-mer frequency, TF over GST control)"
same,binding signal,SPI1,"1.47 fold enrichment (6-mer frequency, TF over GST control)"
same,binding signal,SPIB,"1.71 fold enrichment (6-mer frequency, TF over GST control)"
same,binding signal,ELK3,"1.75 fold enrichment (6-mer frequency, TF over GST control)"
same,binding signal,FEV,"1.7 fold enrichment (6-mer frequency, TF over GST control)"
same,binding signal,ETV5,"1.64 fold enrichment (6-mer frequency, TF over GST control)"
same,binding signal,HSF1,"1.65 fold enrichment (6-mer frequency, TF over GST control)"
same,binding signal,SPIC,"1.51 fold enrichment (6-mer frequency, TF over GST control)"
same,binding signal,ELF4,"1.78 fold enrichment (6-mer frequency, TF over GST control)"
same,binding signal,ELK4,"1.63 fold enrichment (6-mer frequency, TF over GST control)"
same,binding signal,ETV2,"1.54 fold enrichment (6-mer frequency, TF over GST control)"
same,binding signal,ELF3,"1.78 fold enrichment (6-mer frequency, TF over GST control)"
same,binding signal,CRX,"1.7 fold enrichment (6-mer frequency, TF over GST control)"
same,binding signal,ETV1,"1.78 fold enrichment (6-mer frequency, TF over GST control)"
